PubChem BioAssay (NCI)
The panel holds about 83,000 compounds, 20% with a hit somewhere; the sample as a whole holds those more often.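 Assay: single dose, 48 h. Readout: percent growth (0 = no net growth; negative = cell death). Active: <10.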 Values without a mark were called inactive. Activity calls are given as the source filed them.

Columns and labels:
Experiment in all cases: NCI-60 one-dose screen, 48 h (100 = growth as untreated, 0 = no growth, -100 = all killed)
Details in all cases: 10 µM unless noted
[1] = test system: SK-MEL-2 melanoma
[2] = test system: EKVX NSCLC
[3] = test system: SN12C renal
[4] = test system: TK-10 renal
[5] = test system: ACHN renal
[6] = test system: CAKI-1 renal
[7] = test system: A498 renal
[8] = test system: MOLT-4 leukemia
[9] = test system: CCRF-CEM leukemia
[10] = test system: UO-31 renal

SMILES | growth [1] | growth [2] | growth [3] | growth [4] | growth [5] | growth [6] | growth [7] | growth [8] | growth [9] | growth [10]
C(#Cc1ccccc1C#Cc1ccccn1)c1ccc(OCCCCCCOc2ccc(C#Cc3ccccc3C#Cc3ccccn3)cc2)cc1 | 64.2% | 42.5% | 67.8% | 76.2% | 44.2% | 57.9% | 57.5% | 21.6% |  | 
c1ccc2nc(Cn3c[n+](Cc4ccc5ccccc5n4)c4ccccc43)ccc2c1 | 28.9% | 74.7% | 22.7% |  | 103% |  | 51.1% | 31.9% | 34.9% | 
Cc1csc(C#Cc2cncc(O)c2)n1 | 108% | 110% | 102% | 121% | 117% | 93.8% | 103% | 105% | -8.24% (active) | 
Cn1cc(NC(=O)Nc2cc(C(=O)O)n(C)c2)cc1C(=O)O | 97.8% | 114% | 89.6% | 107% | 104% | 99.3% | 109% | 85.9% | 103% | 
COc1cccc(-c2nc(-c3ccc(N)cc3)co2)c1 | 99.8% | 102% | 95.2% | 109% | 106% | 94.7% | 100% | 81.8% |  | 
Cc1ccc2nc3c(n2c1)C(=O)C(=O)c1ccccc1-3 | -55.6% (active) | -89.6% (active) | -71.7% (active) | -62.4% (active) | -77.1% (active) | -83% (active) |  | -70.8% (active) | -12.8% (active) | 
COc1cnc2c(c1)C(=O)c1c-2n(CCCn2ccnc2)c(=O)c2cc(F)ccc12 | -19.1% (active) | 11.4% | 12.4% |  | -72.6% (active) |  | -84.4% (active) | -23.9% (active) | -0.897% (active) | 
C[C@]12CCC(=O)C=C1CCC1C2[C@@H](O)C[C@@]2(C)C1CC[C@]2(O)C(=O)COC(=O)CCC(=O)O (stereo partly drawn) | 123% | 78.7% | 57.2% |  | 102% | 81.1% | 118% | 115% | 64.9% | 
N#Cc1ccccc1C#Cc1ccccc1C#Cc1ccc(OCCCCCCOc2ccc(C#Cc3ccccc3C#Cc3ccccc3C#N)cc2)cc1 | 98.3% | 111% | 104% | 147% | 109% | 116% | 113% | 103% | 3.16% (active) | 
CC(C)N(Cc1ccccc1)c1c(Cl)ssc1=O | 93.7% | 100% | 99.7% | 124% | 102% | 113% | 109% | 121% |  | 
COc1ccc2c(c1)CC/C(=C\c1ccc(OCC(=O)Nc3nc4ccccc4s3)cc1)C2=O | 63% | 95.9% |  | 112% | 97.2% | 79.3% | 117% | 71.2% | -37% (active) | 22.2%
Nc1ccc2c(c1)Cc1cc(Cl)c(Cl)cc1-2 | 47.5% | 48% |  | 101% | 66.8% | 65.4% | 60.1% | 70.2% | 32.2% | 63.6%
CN(C)c1ccc(-n2nc3ccccc3n2)cc1 | 102% | 76.7% | 97.2% | 143% | 96.1% | 73.5% | 96.4% | 82.6% |  | 
N#Cc1c(NC(=O)c2ccco2)[n+]([O-])c2ccccc2[n+]1[O-] | 92.9% | 98.7% | 93.4% | 133% | 110% | 110% |  | 85.3% |  | 
COc1cc(/C=C/C(=O)C(C(=O)/C=C/c2ccc(OC(=O)CCNc3nnc(C)s3)c(OC)c2)C(=O)CCNc2nnc(C)s2)ccc1OC(=O)CCNc1nnc(C)s1 | 13.2% | 21.9% | -33.9% (active) | 29.4% | -21.4% (active) | -3.62% (active) |  | -27.9% (active) |  | 
N=C1c2nc3n(c2C(=O)c2nc4n(c21)CCCCC4)CCCCC3 | 118% | 103% |  | 142% | 105% | 95.1% | 91.6% | 93.7% | 104% | 
Cc1ccc2nc(-c3ccc(N(C)C)c(Br)c3)cn2c1 | 94.3% | 79.5% |  | 146% | 95.6% | 126% | 118% | 28.6% |  | 
C[C@H]1O[C@@H](O[C@H]2[C@@H](O)C[C@H](O[C@H]3[C@@H](O)C[C@H](O[C@H]4CC[C@]5(C)C6CC[C@]7(C)[C@@H](C8=CC(=O)OC8)CC[C@]7(O)C6CC[C@@H]5C4)O[C@@H]3C)O[C@@H]2C)C[C@H](O)[C@@H]1O (stereo partly drawn) | -68.5% (active) | -98.4% (active) |  |  | -68% (active) | -92.6% (active) | -28.5% (active) | -36.9% (active) | -58.6% (active) | -90.4% (active)
CC(C)C[C@H](NC(=O)/C=C/Cn1ccc2ccccc2c1=O)B(O)O | 24% |  | 54.7% | 2.1% (active) | 31.7% | 45.3% | -3.46% (active) | 1.78% (active) | 12.2% | 48.9%
COc1ccc(NC(=O)[C@@H]2C[C@H]2c2ccccc2)c(C(N)=O)c1 | 89.9% |  | 96% | 96% | 102% | 103% | 98.1% | 92.4% | 94% | 87.9%
C1=C(Cc2ccccc2)n2cnc3ncnc(c32)S1 | 75% |  | 86.4% | 28.6% | 87.2% | 39.6% | 99.6% | 31.2% | 58.9% | 48.3%
NC(=NCCCCCCN=C(N)/N=C(\N)Nc1ccc(Cl)cc1)/N=C(\N)Nc1ccc(Cl)cc1 | -31.8% (active) | 23.9% |  |  | 20.5% | 10.3% | 11.1% | 21.2% | 12.5% | 46.6%
O=C1C2C(C(=O)N1CC[Se][Se]CCN1C(=O)C3C(C1=O)[C@H]1C=C[C@@H]3C1)[C@H]1C=C[C@@H]2C1 (stereo partly drawn) | -53.3% (active) | -56% (active) |  | -70.2% (active) | -52.2% (active) | -87.7% (active) |  | 1.28% (active) | 2.3% (active) | -84.4% (active)
COCCOCCOCCOCCOc1ccc2c(c1)C(=O)c1nc3ncccc3c(=O)n1-2 | 6.22% (active) | 10.5% |  | -77.4% (active) | -19.5% (active) |  | -100% (active) | -28.7% (active) | 5.42% (active) | -7.56% (active)
O=C(CC(C(=O)c1ccccc1)N1CCN(Cc2ccccc2)CC1)c1ccccc1 (stereo not drawn) | 104% | 120% |  | 96.6% | 41.8% | 73.5% | 74.6% | 49.5% | 8.48% (active) | 80%
COC(=O)N/N=C/c1coc2ccc(Cl)cc2c1=O | 68.5% | 85.4% |  | 120% | 91.6% | 81.8% | 111% | 84.2% | 90.7% | 84.1%
O=C(NC1CCCCC1)c1ccc(Nc2ncnc3c2cnn3-c2ccccc2)cc1 | 79.1% |  | 19% | 51% | 54.3% | 62.3% | 50.4% | 89.5% | 64.9% | 57.7%
CCOC(=O)c1sc(NC(=O)COc2cccc(/C=C3\CCc4cc(OC)ccc4C3=O)c2)nc1C | 42.6% | 82.9% |  | 89.3% | 85.7% | 60.2% |  | 7.22% (active) | -17.2% (active) | 14%
COc1ccc(-c2nc3sc4c(c3c(=O)[nH]2)CCCCCC4)cc1 | 39.7% |  | 59.4% | 60.5% | 65.6% | 47.2% | 34.6% | 43.4% | 30% | 62%
N#Cc1ncc(-c2ccc(C(F)(F)F)cc2)c(NC2CCCCCC2)n1 | 7.62% (active) |  | 19.6% | 58.1% | -1.84% (active) | 56.8% | 77.6% | 66.8% | 24.8% | 5.41% (active)
